Source: PubChem BioAssay (National Center for Advancing Translational Sciences (NCATS))
Only some compounds are listed: those with a hit (about 11% of all), similar ones and a draw of the others.
ALDH1A1 block = ALDH1A1 (human) enzyme inhibition; AID 1030; Purified ALDH1A1, NADH fluorescence, propionaldehyde substrate; Potency, µM (highest dose often 75.3 µM), hits mostly inhibitors; 220,000 tested, 7.3% active; P00352
Target sequence (P00352 whole entry, looked up): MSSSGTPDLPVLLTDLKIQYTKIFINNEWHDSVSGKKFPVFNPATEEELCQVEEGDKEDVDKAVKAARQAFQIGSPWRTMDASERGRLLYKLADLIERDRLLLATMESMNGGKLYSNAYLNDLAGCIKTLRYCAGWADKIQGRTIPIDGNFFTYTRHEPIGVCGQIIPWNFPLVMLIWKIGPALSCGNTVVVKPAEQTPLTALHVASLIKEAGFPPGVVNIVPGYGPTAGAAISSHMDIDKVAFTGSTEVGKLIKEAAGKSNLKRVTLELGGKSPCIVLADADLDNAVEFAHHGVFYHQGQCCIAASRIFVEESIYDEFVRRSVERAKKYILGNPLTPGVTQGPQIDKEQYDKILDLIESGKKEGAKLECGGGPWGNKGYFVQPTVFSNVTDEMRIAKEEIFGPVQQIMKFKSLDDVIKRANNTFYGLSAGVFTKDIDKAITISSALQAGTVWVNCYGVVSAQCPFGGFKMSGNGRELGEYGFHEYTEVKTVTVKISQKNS
PNC inhibitor = perinucleolar compartment assembly inhibition | 140,000 tested, 3.1% active | AID 2417 | activity change (PNC), negative = inhibition, % at 10 µM | PC3M PTB-GFP, PNC prevalence imaging, 16 h; active compounds read low;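 active means readout at or below -70, meaning at least 70% loss of cells showing the perinucleolar compartment, a nuclear body marking cancer cells; inconclusive means readout between -30 and a set limit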
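PC3M cells stably expressing PTB-GFP, 750–1000 cells/well, treated 16 h at 37 °C with compound (23 nl of library stock), in duplicate. After paraformaldehyde fixation and Hoechst stain, imaged at 20x; PNC prevalence scored by image analysis.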
HPGD inh = inhibitors of human 15-hydroxyprostaglandin dehydrogenase (HPGD) | Potency, µM, actives largely listed as inhibitors | 150,000 tested, 4.3% active | purified HPGD, NADH fluorescence kinetic, PGE2 substrate | AID 894
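20 nM HPGD preincubated 15 min at room temperature with compound in 50 mM Tris-HCl pH 8, 0.01% Tween 20. Started with 1 mM NAD+ and 30 uM prostaglandin E2; NADH fluorescence (360/450 nm) read 5 times over 30-s intervals, last minus first.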
Numbers stand for hits; [ ] = another dose, or the depositor's remark. Unless noted, the call rests on the fitted dose curve; in most records, active means well fitted inhibition curve with a large enough effect (not every such curve was filed as active); inconclusive means small, poorly fitted or top-dose-only effect, or another doubt; inactive means no such curve, though single readings can be large or run the other way.

CCNc1nc(Oc2ccc(=O)[nH]n2)nc(N2CCOCC2)n1 was read as ALDH1A1 block inactive, PNC inhibitor inconclusive and HPGD inh inactive.
Screening COc1ccc(S(=O)(=O)c2ccc(OC)c(OC)c2)cc1OC returned ALDH1A1 block inactive and PNC inhibitor inconclusive.
`CCOC(=O)C1=C(C)N=c2s/c(=C\c3cccn3C)c(=O)n2C1c1cccc(OC)c1OC` (centres undefined) gave ALDH1A1 block inactive, PNC inhibitor inconclusive and HPGD inh inactive.
For Cc1cccc(-n2c(C)cc(/C=C3\C(=N)N4N=C(CC(C)C)SC4=NC3=O)c2C)c1 the results were ALDH1A1 block inconclusive, PNC inhibitor inactive and HPGD inh inconclusive.
For CC(NC(=O)Cc1cccc(C(F)(F)F)c1)c1ccc(F)cc1 (centres undefined) the results were ALDH1A1 block inactive.
CCOc1cc(NC(=S)NCCCN2CCOCC2)c(OCC)cc1NC(=O)C1CC1 was read as ALDH1A1 block inactive, PNC inhibitor inactive and HPGD inh inactive.
CCc1ccccc1NC1=NCC(=O)N1Cc1ccc2c(c1)OCO2 was read as ALDH1A1 block inactive, PNC inhibitor inactive and HPGD inh inactive.
CCCCOc1ccccc1NC(=O)Cn1c(-c2nonc2N)nc2ccccc21 was read as ALDH1A1 block inactive, PNC inhibitor -95 and HPGD inh inactive.
`CC(=O)Nc1ccc(NC(=O)COC(=O)Cc2c[nH]c3ccccc23)cc1` gave ALDH1A1 block 14.1µM, PNC inhibitor inactive and HPGD inh inactive.
For Cc1ccnc(NC(=O)CCC(=O)N(CC(=O)NC(C)(C)C)c2ccc(F)c(Cl)c2)c1 the results were ALDH1A1 block inactive.
`Cc1cc(C)nc(NC=C2C(=O)OC(C)(C)OC2=O)n1` gave ALDH1A1 block 3.98µM.
Screening Cc1ccc(S(=O)(=O)N2CCC(C(=O)OCc3ccc([N+](=O)[O-])cc3)CC2)cc1 returned ALDH1A1 block inactive, PNC inhibitor inactive and HPGD inh inactive.
`Cc1c(C(=O)O)c(-c2ccccc2)nn1-c1ccccc1` gave ALDH1A1 block inactive, PNC inhibitor inconclusive and HPGD inh inactive.
Screening CN(C)C(=O)CN(c1ccc2c(c1)OCO2)S(C)(=O)=O returned ALDH1A1 block inactive, PNC inhibitor -106 and HPGD inh inactive.
Screening Nc1c(-c2ccccc2)cnn1-c1cccc(C(F)(F)F)c1 returned ALDH1A1 block inactive, PNC inhibitor inconclusive and HPGD inh 10µM.
`CCOc1ccc(-c2nn(-c3ccccc3)cc2/C=C2\SC(N)=NC2=O)cc1C` gave ALDH1A1 block inactive, PNC inhibitor inactive and HPGD inh 15.8µM.
`COc1ccc(/C=C/C(=O)OCC(=O)c2c(C)[nH]c3ccccc23)cc1OC` gave ALDH1A1 block inconclusive, PNC inhibitor inactive and HPGD inh inconclusive.
COc1cccc(CNc2ccc([N+](=O)[O-])cc2Cl)c1O was read as ALDH1A1 block inactive.
Screening CCn1ncc(C(=O)Nc2cccc(Cl)c2)c1C returned ALDH1A1 block inactive, PNC inhibitor -89 and HPGD inh inactive.
`O=C(CSc1nnc(-c2ccco2)n1Cc1ccccc1)c1ccc(F)cc1` gave ALDH1A1 block 4µM, PNC inhibitor inactive and HPGD inh 25µM.
`COc1ccccc1CCn1c(=O)c(-c2ccc(Cl)cc2)nc2cncnc21` gave ALDH1A1 block inactive and HPGD inh inactive.
Screening CCOC(=O)N1CCC(NC(=O)c2ccc3c(=O)n4c(nc3c2)CCCC4)CC1 returned ALDH1A1 block 2µM, PNC inhibitor inactive and HPGD inh inactive.
Screening Cc1ccc(C(C[N+](=O)[O-])Sc2ccc(N)cc2)cc1 (centres undefined) returned ALDH1A1 block 4µM.
Screening C1CC(CN2CCOCC2)CN(Cc2nc(CC3CC3)no2)C1 (centres undefined) returned ALDH1A1 block inactive.
For CN(Cc1ccccc1)S(=O)(=O)c1ccc(NC(=S)NC(=O)C2CCCC2)cc1 the results were ALDH1A1 block inconclusive, PNC inhibitor inactive and HPGD inh inactive.
`O=C(O)c1cc(S(=O)(=O)Nc2ccc(O)cc2)ccc1Cl` gave ALDH1A1 block inactive and HPGD inh inactive.
Screening c1csc(-c2nnc(NC3CCCCC3)c3ccccc23)c1 returned ALDH1A1 block inconclusive, PNC inhibitor inactive and HPGD inh inactive.
Screening O=c1c(-c2ccc(Cl)cc2)nc2cnc(Oc3ccccc3)nc2n1C1CC1 returned ALDH1A1 block inconclusive and HPGD inh inactive.
CC(C)OC(=O)CSc1nnc(-c2ccccc2)n1N was read as ALDH1A1 block inactive, PNC inhibitor inactive and HPGD inh inactive.
CCOc1ccc(-c2nnn(CC(=O)c3cc(OC)ccc3OC)n2)cc1 was read as ALDH1A1 block inactive, PNC inhibitor inactive and HPGD inh inconclusive.
Screening COC(=O)CS(=O)(=O)c1ccc(C)cc1 returned ALDH1A1 block inactive.
`Cc1noc(C)c1COC(=O)Cc1ccc(Br)cc1` gave ALDH1A1 block inactive.
For O=C(NCCSCc1ccco1)Nc1cccc(Cl)c1 the results were ALDH1A1 block inconclusive, PNC inhibitor -84 and HPGD inh inactive.
Screening CCn1c(SCC(=O)Nc2ccccc2C(=O)OC)nnc1-c1ccc(N)cc1 returned ALDH1A1 block inactive, PNC inhibitor inactive and HPGD inh inactive.
For CC(C)=CCc1c2c(c3occ(-c4ccc(O)c(O)c4)c(=O)c3c1O)C=CC(C)(C)O2 the results were ALDH1A1 block inactive[13.5 µM] and HPGD inh inactive.
CC(C)=CCC(C)(C)CNC(=O)NC1CCCCC1 was read as ALDH1A1 block inactive, PNC inhibitor inactive and HPGD inh inactive.
Screening COC(CNC(=O)CNC(=S)N(Cc1ccccc1)Cc1cccnc1)OC returned ALDH1A1 block inactive.
COC(=O)c1ccc(NC(=O)COC(=O)C2CC(=O)N(Cc3ccccc3)C2)cc1 (centres undefined) was read as ALDH1A1 block inactive.
O=C(CCl)c1ccc2[nH]c(=O)oc2c1 was read as ALDH1A1 block 0.282µM.
Screening O=C(Nc1ccc(O)cc1)c1cc(S(=O)(=O)N2CCCC2)ccc1Cl returned ALDH1A1 block 4.5µM and PNC inhibitor inactive.
`COc1ccc(NC(=O)Cc2ccccc2)cc1` gave ALDH1A1 block inconclusive, PNC inhibitor inactive and HPGD inh inactive.
`CC1=C(C(=O)Nc2ccccc2)C2(CCCCC2)C(C#N)=C(S)N1` gave ALDH1A1 block 20µM, PNC inhibitor inactive and HPGD inh 25µM.
For COc1ccc(/C=C(\C#N)C(=O)c2c(C)[nH]c3ccccc23)cc1OC the results were ALDH1A1 block inactive, PNC inhibitor inactive and HPGD inh inactive.
COc1cccc(NC(=O)CCN2C(=O)c3ccc([N+](=O)[O-])cc3C2=O)c1 was read as ALDH1A1 block inactive.
